According to PubChem BioAssay AID1814 (Broad Institute, 2009):
The campaign covered roughly 300,000 compounds. About 22,000 (7.3%) were called active. Inconclusive results (about 2%) are left out. Cut-off read from the data, not from the text of the source: active = activity score below about -60%; inconclusive = mostly about -28% to -61%; inactive = positive scores. The sample as a whole holds a higher share of actives than the screen did.

Test: Activators via SNCA 5'UTR binding, MLPCN (AID 1814)
Details: alpha-synuclein 5'UTR reporter, activators screen; stronger effect = lower value; tested at 7.5 µM

| SMILES | activity score |
| --- | --- |
| Cc1nc(-c2ccccc2)sc1C1(C)CC(c2cccnc2)=NO1 (configuration not stated) | -91.2% (active) |
| CC[C@]1(O)CC2CN(CCc3c([nH]c4ccccc34)[C@@](C(=O)OC)(c3cc4c(cc3OC)N(C=O)[C@H]3[C@@](O)(C(=O)OC)[C@H](OC(C)=O)[C@]5(CC)C=CCN6CC[C@]43[C@@H]65)C2)C1 (some centres not stated) | 102% (inactive) |
| Cc1ccc(/C=N/NC(=O)CSc2nc3ccccc3o2)cc1 | -108% (active) |
| Cc1cc(OCc2cc(C(=O)NCc3cc(C(C)C)no3)no2)cc(C)c1Cl | -135% (active) |
| Cc1oc2c(c1C(=O)N1CCOCC1)C(=O)c1ccccc1C2=O | 101% (inactive) |
| Cc1ccc(-c2noc(C3CCCN(C(=O)c4cccc(Cl)c4)C3)n2)o1 (configuration not stated) | -109% (active) |
| Cc1cccc(C(=O)Nc2ccc(Oc3cnccn3)cc2)c1 | -86.6% (active) |
| CCC(CC)c1nnc(NC(=O)/C=C/c2ccco2)s1 | -153% (active) |
| Cc1cc2c(C)nc(N/N=C/c3ccccc3)nc2o1 | -123% (active) |
| O=C(NCc1cccnc1)C(=O)Nc1nc(-c2ccccc2)cs1 | -99% (active) |
| O=C(Nc1ccc(Br)cn1)c1ccc([N+](=O)[O-])cc1Cl | -92.4% (active) |
| O=C(Nc1ccc(N2CCOCC2)nc1)c1c(F)cccc1F | -91.2% (active) |
| O=C(c1cc(-c2cccs2)on1)N1CCCCC1 | -73.9% (active) |
| CCCCOC(=O)c1[nH]c(C)c(C(=O)OC)c1C | -134% (active) |
| COc1cc(NC(=S)N2CCCC(C)C2)c(OC)cc1Cl (configuration not stated) | -79% (active) |
| COc1cc2ccccc2cc1C(=O)Nc1nc(C)c(C(C)=O)s1 | -106% (active) |
| CCC(C)(C)c1ccc(Oc2ccc(NC(=O)COC(=O)C3=COCCO3)cc2)cc1 | 90.6% (inactive) |
| COc1ccc2[nH]cc(CCN3C(=O)c4ccc(C(=O)O)cc4C3=O)c2c1 | -169% (active) |
| Oc1ccc(/C=N/NC2=NCCCCC2)c(O)c1 | -141% (active) |
| CN(Cc1ccco1)S(=O)(=O)c1nnc(NC(=O)c2ccccc2)s1 | -95.2% (active) |
| O=C(NCCSc1ccccc1)c1ccco1 | -162% (active) |
| COc1ccc(Cc2nnc(NC(=O)c3ccc(OC)cc3OC)s2)cc1 | -62.4% (active) |
| CCOC(=O)c1cnc(Nc2nc3ccccc3o2)nc1CSC(=S)N1CCCCC1 | -133% (active) |
| COc1ccc(-c2cn3ccsc3n2)cc1 | -105% (active) |
| O=C(Cn1ncc(N2CCCC2)c(Br)c1=O)c1ccc(Cl)cc1 | -92.2% (active) |
| Cc1ccc(-c2nc(COC(=O)c3c(C)noc3C)cs2)cc1 | -170% (active) |
| O=[N+]([O-])c1cccc(/C=N/Nc2ncc(Br)cn2)c1 | -194% (active) |
